# Activity calls are given as the source filed them. Rule for the calls: active = hit-call score of the fitted dose curve at least 0.9, where 1 is the maximum; inactive = score below 0.9.
# What was measured:
# Details in all cases: mRNA level, 48 h; actives raise or lower the signal
# [1] = read-out: Cytochrome P450 7A1 (Homo sapiens) (UniProt P22680); test: LTEA_HepaRG_CYP7A1: Life Technologies and Expression Analysis (LTEA) Assay for Cytochrome P450 7A1 (CYP7A1) using HepaRG (AID 2283496)
# Outline: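 HepaRG cells plated 48 h, then switched to serum-free induction medium and exposed in duplicate for 48 h to 8-point half-log series from 100 uM in 0.5% DMSO. CYP7A1 mRNA by qRT-PCR (TaqMan), normalized to ACTB/GAPDH/POLR2A; bidirectional fit versus DMSO.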
# [2] = read-out: Glutathione S-Transferase (GSTA2), GSTA2 (gene 2939); test: LTEA_HepaRG_GSTA2: Life Technologies and Expression Analysis (LTEA) Assay for Glutathione S-Transferase (GSTA2) using HepaRG (AID 2283497)
# Outline: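 Human HepaRG cells, plated 48 h, then exposed in serum-free induction medium for 48 h to eight half-log concentrations up to 100 uM in 0.5% DMSO, duplicate. GSTA2 mRNA by qRT-PCR, normalized to ACTB/GAPDH/POLR2A; bidirectional fit versus DMSO.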
# [3] = read-out: Glutamate-cysteine ligase catalytic (GCLC), GCLC (gene 2729); test: LTEA_HepaRG_GCLC: Life Technologies and Expression Analysis (LTEA) Assay for Glutamate-cysteine ligase catalytic (GCLC) using HepaRG (AID 2283498)
# Outline: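 Differentiated human HepaRG cells, plated 48 h then switched to serum-free induction medium, were exposed in duplicate for 48 h to 8 half-log concentrations topping at 100 uM in 0.5% DMSO. GCLC mRNA was quantified by qRT-PCR against ACTB, GAPDH and POLR2A.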
# [4] = read-out: growth arrest and DNA damage 45 (GADD45G), GADD45G (gene 10912); test: LTEA_HepaRG_GADD45G: Life Technologies and Expression Analysis (LTEA) Assay for growth arrest and DNA damage 45 (GADD45G) using HepaRG (AID 2283499)
# Outline: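 HepaRG, 48 h exposure, top 100 uM, half-log 8-point series, 0.5% DMSO vehicle, duplicates. Readout: GADD45G transcript by qRT-PCR (Fluidigm array), housekeeping-normalised (ACTB/GAPDH/POLR2A). Bidirectional curve fit vs DMSO baseline.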
# [5] = read-out: Glutamate-cysteine ligase regulatory (GCLM), GCLM (gene 2730); test: LTEA_HepaRG_GCLM: Life Technologies and Expression Analysis (LTEA) Assay for Glutamate-cysteine ligase regulatory (GCLM) using HepaRG (AID 2283500)
# Outline: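 Cells were plated, cultured 48 h, switched to serum-free induction medium, then dosed in duplicate for 48 h at eight half-log concentrations up to 100 uM. RNA was then profiled by qRT-PCR; gain or loss versus DMSO was fitted.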
# [6] = read-out: Glutathione S-transferase M3 (GSTM3), GSTM3 (gene 2947); test: LTEA_HepaRG_GSTM3: Life Technologies and Expression Analysis (LTEA) Assay for Glutathione S-transferase M3 (GSTM3) using HepaRG (AID 2283501)
# Outline: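 qRT-PCR read-out of GSTM3 transcript, normalized to three housekeeping genes, from human HepaRG cells after 48 h chemical exposure. Eight-point half-log series, top 100 uM, 0.5% DMSO vehicle; gain or loss fitted relative to DMSO baseline.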
# [7] = read-out: Hypoxia-inducible factor 1-alpha (Homo sapiens) (UniProt Q16665); test: LTEA_HepaRG_HIF1A: Life Technologies and Expression Analysis (LTEA) Assay for Hypoxia-inducible factor 1 (HIF1A) Trancription factor using HepaRG (AID 2283503)
# Outline: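 Differentiated HepaRG cells in serum-free induction medium exposed 48 h, in duplicate, to 8-point half-log series from 100 uM in 0.5% DMSO. HIF1A mRNA measured by TaqMan qRT-PCR, normalized to ACTB/GAPDH/POLR2A, fitted bidirectionally versus DMSO.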
# [8] = read-out: 3-Hydroxy-3-Methylglutaryl-CoA Synthase 2 (HMGCS2), HMGCS2 (gene 3158); test: LTEA_HepaRG_HMGCS2: Life Technologies and Expression Analysis (LTEA) Assay for 3-Hydroxy-3-Methylglutaryl-CoA Synthase 2 (HMGCS2) using HepaRG (AID 2283504)
# Outline: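 qRT-PCR read-out of HMGCS2 transcript, normalised to three housekeeping genes, in HepaRG cells after 48 h chemical exposure. Eight-point curves from 100 uM, half-log dilutions, 0.5% DMSO vehicle; gain or loss fitted relative to DMSO baseline.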
# HGF (gene 3082) = test: LTEA_HepaRG_HGF: Life Technologies and Expression Analysis (LTEA) Assay for Hepatocyte Growth Facto (HGF) using HepaRG (AID 2283505)
# Outline: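 HepaRG, 48 h dosing, 8-pt half-log series from 100 uM in 0.5% DMSO, duplicates. Readout: TaqMan qRT-PCR of HGF mRNA, housekeeping-normalized; bidirectional curve fit vs DMSO baseline.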
# [9] = read-out: Intercellular Adhesion Molecule 1 (ICAM1), ICAM1 (gene 3383); test: LTEA_HepaRG_ICAM1: Life Technologies and Expression Analysis (LTEA) Assay for Intercellular Adhesion Molecule 1 (ICAM1) using HepaRG (AID 2283507)
# Outline: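 HepaRG, 48 h exposure, 8-pt half-log series from 100 uM, 0.5% DMSO vehicle, duplicates. Readout: TaqMan qRT-PCR mRNA, housekeeping-normalized (ACTB/GAPDH/POLR2A). Bidirectional curve fit vs DMSO baseline.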
# [10] = read-out: Insulin-like growth factor-binding protein 1 (IGFBP1), IGFBP1 (gene 3484); test: LTEA_HepaRG_IGFBP1: Life Technologies and Expression Analysis (LTEA) Assay for Insulin-like growth factor-binding protein 1 (IGFBP1) using HepaRG (AID 2283508)
# Outline: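 qRT-PCR mRNA read-out (TaqMan, Fluidigm array), normalised to three housekeeping genes; HepaRG cells, 48 h exposure, 8-pt half-log series from 100 uM, 0.5% DMSO vehicle; bidirectional curve fit vs DMSO baseline.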
# [11] = read-out: Interleukin 6 (IL6), IL6 (gene 3569); test: LTEA_HepaRG_IL6: Life Technologies and Expression Analysis (LTEA) Assay for Interleukin 6 (IL6) using HepaRG (AID 2283509)
# Outline: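 Differentiated human HepaRG cells, plated 48 h then switched to serum-free induction medium, were exposed in duplicate for 48 h to eight half-log concentrations up to 100 uM in 0.5% DMSO. IL6 mRNA measured by qRT-PCR, normalized to ACTB/GAPDH/POLR2A.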
# [12] = read-out: Interleukin 6 Receptor (IL6R), IL6R (gene 3570); test: LTEA_HepaRG_IL6R: Life Technologies and Expression Analysis (LTEA) Assay for Interleukin 6 Receptor (IL6R) using HepaRG (AID 2283510)
# Outline: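 Readout is IL6R transcript level by TaqMan qRT-PCR, normalized to three housekeeping genes and fitted bidirectionally against 0.5% DMSO controls. Human HepaRG cells received chemicals for 48 h in serum-free induction medium, highest concentration 100 uM.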
# [13] = read-out: Potassium channel subfamily K member 1 (KCNK1), KCNK1 (gene 3775); test: LTEA_HepaRG_KCNK1: Life Technologies and Expression Analysis (LTEA) Assay for Potassium channel subfamily K member 1 (KCNK1) using HepaRG (AID 2283511)
# Outline: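 Differentiated human HepaRG cells in serum-free induction medium were exposed in duplicate for 48 h to 8 half-log concentrations up to 100 uM in 0.5% DMSO. KCNK1 mRNA was measured by TaqMan qRT-PCR, normalized to ACTB, GAPDH and POLR2A, and fitted bidirectionally versus DMSO.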
# [14] = read-out: Keratin 19 (KRT19), KRT19 (gene 3880); test: LTEA_HepaRG_KRT19: Life Technologies and Expression Analysis (LTEA) Assay for Keratin 19 (KRT19) using HepaRG (AID 2283512)
# Outline: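 HepaRG, 48 h chemical exposure, 8-pt half-log CRC from 100 uM, 0.5% DMSO vehicle, duplicates. Readout: TaqMan qRT-PCR of KRT19 mRNA, housekeeping-normalized (ACTB/GAPDH/POLR2A). Bidirectional fit vs DMSO baseline.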
# [15] = read-out: JUN Transcription Factor, JUN (gene 3725); test: LTEA_HepaRG_JUN: Life Technologies and Expression Analysis (LTEA) Assay for JUN Transcription Factor using HepaRG (AID 2283513)
# Outline: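 Cells plated 48 h, medium switched to serum-free induction medium, then dosed 48 h (100 uM top, half-log dilutions, 0.5% DMSO). RNA isolated; JUN measured by qRT-PCR against three housekeeping genes; gain or loss fitted relative to DMSO.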
# [16] = read-out: Lipase C (LIPC), LIPC (gene 3990); test: LTEA_HepaRG_LIPC: Life Technologies and Expression Analysis (LTEA) Assay for Lipase C (LIPC) using HepaRG (AID 2283514)
# Outline: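 Differentiated human HepaRG cells in serum-free induction medium were exposed in duplicate for 48 h to eight concentrations (top 100 uM, half-log steps, 0.5% DMSO). LIPC mRNA was quantified by TaqMan qRT-PCR, normalized to ACTB, GAPDH and POLR2A, with bidirectional fitting versus DMSO.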
# [17] = read-out: Lipoprotein lipase (LPL), LPL (gene 4023); test: LTEA_HepaRG_LPL: Life Technologies and Expression Analysis (LTEA) Assay for Lipoprotein lipase (LPL) using HepaRG (AID 2283515)
# Outline: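 Differentiated human HepaRG cells in serum-free induction medium were exposed in duplicate for 48 h to eight half-log concentrations (top 100 uM) in 0.5% DMSO. LPL mRNA was quantified by TaqMan qRT-PCR, normalized to ACTB, GAPDH and POLR2A.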
# [18] = read-out: Heat shock 70 kDa protein 1 (HSPA1A), gene 3303; test: LTEA_HepaRG_HSPA1A: Life Technologies and Expression Analysis (LTEA) Assay for Heat shock 70 kDa protein 1 (HSPA1A) using HepaRG (AID 2283502)
# Outline: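 Readout is HSPA1A transcript level by microfluidic qRT-PCR, normalized to three housekeeping genes and analysed for gain or loss of signal relative to 0.5% DMSO. Human HepaRG cultures received test chemicals for 48 h at up to 100 uM.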
# [19] = read-out: Insulin Like Growth Factor 1 (IGF1), IGF1 (gene 3479); test: LTEA_HepaRG_IGF1: Life Technologies and Expression Analysis (LTEA) Assay for Insulin Like Growth Factor 1 (IGF1) using HepaRG (AID 2283506)
# Outline: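 HepaRG, plated 48 h, then switched to serum-free induction media; test chemical 8-pt half-log from 100 uM (0.5% DMSO), duplicate, 48 h. Lysis in RLT, TaqMan qRT-PCR, norm. ACTB/GAPDH/POLR2A. Bidirectional fit vs DMSO.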
# Hypoxia-inducible factor 1-alpha (Homo sapiens), sequence (Q16665 whole entry, looked up): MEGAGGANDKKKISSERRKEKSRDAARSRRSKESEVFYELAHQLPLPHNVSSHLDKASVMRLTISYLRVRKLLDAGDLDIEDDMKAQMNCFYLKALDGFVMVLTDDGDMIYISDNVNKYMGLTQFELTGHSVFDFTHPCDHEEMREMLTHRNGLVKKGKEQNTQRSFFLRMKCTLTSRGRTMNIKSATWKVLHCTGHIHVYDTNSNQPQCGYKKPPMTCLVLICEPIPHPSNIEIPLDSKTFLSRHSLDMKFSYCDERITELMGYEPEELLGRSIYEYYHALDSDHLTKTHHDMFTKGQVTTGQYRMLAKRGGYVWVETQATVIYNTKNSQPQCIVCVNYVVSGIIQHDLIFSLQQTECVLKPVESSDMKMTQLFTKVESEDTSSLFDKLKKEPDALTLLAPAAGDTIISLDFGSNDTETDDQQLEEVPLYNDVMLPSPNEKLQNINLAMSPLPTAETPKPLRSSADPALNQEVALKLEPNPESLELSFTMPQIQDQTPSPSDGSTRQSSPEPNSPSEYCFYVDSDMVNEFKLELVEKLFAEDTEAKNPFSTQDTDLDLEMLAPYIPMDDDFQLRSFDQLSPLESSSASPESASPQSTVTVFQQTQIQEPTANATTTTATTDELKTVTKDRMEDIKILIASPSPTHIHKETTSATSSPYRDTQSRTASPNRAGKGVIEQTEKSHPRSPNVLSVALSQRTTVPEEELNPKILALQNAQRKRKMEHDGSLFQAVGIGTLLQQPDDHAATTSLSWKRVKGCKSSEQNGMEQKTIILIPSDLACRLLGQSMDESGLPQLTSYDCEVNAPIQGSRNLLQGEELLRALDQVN
structure (smiles),measurement,setting,value
N#Cc1ccc(N(CC(N)=O)CC(F)(F)F)cc1C(F)(F)F,AC50,[1],0.622 µM (active)
same,outcome,[2],inactive
same,outcome,[3],inactive
same,outcome,[4],inactive
same,outcome,[5],inactive
same,outcome,[6],inactive
same,outcome,[7],inactive
same,outcome,[8],inactive
same,outcome,HGF (gene 3082),inactive
same,outcome,[9],inactive
same,outcome,[10],inactive
same,outcome,[11],inactive
same,outcome,[12],inactive
same,outcome,[13],inactive
same,outcome,[14],inactive
same,outcome,[15],inactive
same,outcome,[16],inactive
same,outcome,[17],inactive
ClC(Cl)=C(c1ccc(Cl)cc1)c1ccc(Cl)cc1,outcome,[1],inactive
same,outcome,[2],inactive
same,outcome,[3],inactive
same,outcome,[4],inactive
same,outcome,[5],inactive
same,outcome,[6],inactive
same,outcome,[7],inactive
same,outcome,HGF (gene 3082),inactive
same,outcome,[9],inactive
same,outcome,[10],inactive
same,outcome,[11],inactive
same,outcome,[12],inactive
same,outcome,[13],inactive
same,outcome,[14],inactive
same,outcome,[15],inactive
same,outcome,[17],inactive
ClC1=C(Cl)[C@]2(Cl)[C@@H]3[C@@H](Cl)[C@H]4O[C@H]4[C@@H]3C1(Cl)C2(Cl)Cl,AC50,[1],13.3 µM (active)
same,AC50,[2],82.5 µM (active)
same,outcome,[3],inactive
same,outcome,[4],inactive
same,outcome,[5],inactive
same,outcome,[6],inactive
same,outcome,[18],inactive
same,outcome,[7],inactive
same,outcome,HGF (gene 3082),inactive
same,outcome,[9],inactive
same,outcome,[10],inactive
same,outcome,[11],inactive
same,outcome,[12],inactive
same,outcome,[13],inactive
same,outcome,[14],inactive
same,outcome,[17],inactive
Clc1ccc(C(Cl)(Cl)Cl)cc1,outcome,[1],inactive
same,outcome,[2],inactive
same,outcome,[3],inactive
same,outcome,[4],inactive
same,outcome,[5],inactive
same,outcome,[6],inactive
same,outcome,[18],inactive
same,outcome,[7],inactive
same,outcome,HGF (gene 3082),inactive
same,outcome,[9],inactive
same,outcome,[10],inactive
same,outcome,[11],inactive
same,outcome,[12],inactive
same,outcome,[13],inactive
same,outcome,[14],inactive
same,outcome,[15],inactive
same,outcome,[17],inactive
O=S(=O)(O)C(F)(F)C(F)(F)C(F)(F)C(F)(F)C(F)(F)C(F)(F)F,outcome,[1],inactive
same,outcome,[3],inactive
same,AC50,[4],3.41 µM (active)
same,outcome,[5],inactive
same,outcome,[6],inactive
same,outcome,[18],inactive
same,AC50,[7],4.59 µM (active)
same,outcome,HGF (gene 3082),inactive
same,outcome,[19],inactive
same,outcome,[9],inactive
same,outcome,[10],inactive
same,outcome,[11],inactive
same,outcome,[12],inactive
same,outcome,[13],inactive
same,outcome,[14],inactive
same,outcome,[15],inactive
same,outcome,[16],inactive
same,outcome,[17],inactive
Cc1ccc(O)c(C)c1,outcome,[1],inactive
same,outcome,[3],inactive
same,outcome,[4],inactive
same,outcome,[5],inactive
same,outcome,[6],inactive
same,outcome,[18],inactive
same,outcome,[7],inactive
same,outcome,HGF (gene 3082),inactive
same,outcome,[19],inactive
same,outcome,[9],inactive
same,outcome,[10],inactive
same,outcome,[11],inactive
same,outcome,[12],inactive
same,outcome,[13],inactive
same,outcome,[14],inactive
same,outcome,[15],inactive
same,outcome,[17],inactive
CO/C=C(/C(=O)OC)c1ccccc1COc1cccc(C(F)(F)F)n1,AC50,[1],8.85 µM (active)
same,AC50,[2],9.29 µM (active)
same,outcome,[3],inactive
same,AC50,[4],6.56 µM (active)
same,AC50,[5],8.95 µM (active)
same,AC50,[6],50 µM (active)
same,AC50,[7],32 µM (active)
same,AC50,[8],6.85 µM (active)
same,AC50,HGF (gene 3082),50 µM (active)
same,AC50,[9],8.33 µM (active)
same,AC50,[10],8.19 µM (active)
same,AC50,[11],9.02 µM (active)
same,outcome,[12],inactive
same,AC50,[13],27.8 µM (active)
same,AC50,[14],12.4 µM (active)
same,AC50,[15],50 µM (active)
same,AC50,[16],22.6 µM (active)
same,AC50,[17],9.42 µM (active)
